Screening data from PubChem.
Cycloheximide cs – counter-screen for Shiga toxin inhibitors: cycloheximide protein synthesis inhibition. cell reporter, cycloheximide protein synthesis inhibition counterscreen. max response, %. 300,000 compounds, 12% hits; in the data active = max response mostly above about 13%, no sharp cut-off; inactive = mostly below about 14%; also: read at 38.3 µM for the half of the compounds with a filed dose; 0% is about no effect
NS1 function inh – influenza NS1 inhibition; 270,000 compounds, 0.4% hits; Potency, µM (doses to about 46.1 µM), for inactives: top-dose activity, positive = more growth; calls by dose curve; also: potency is read from the fitted curve at half-maximal effect; actives are rising curves; nearly all actives have a fitted effect of over 50% in size
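Growth recovery, yeast-based: influenza A NS1 expressed in S. cerevisiae causes slow growth, and suppressors are detected by OD600. The parent strain without NS1 is used as positive control.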
Pf growth 96h – inhibits malaria parasite growth, 96 h. P. falciparum luciferase reporter growth, 96 h. Potency, µM (highest dose often 28.7 µM), for inactives: top-dose activity change, negative = inhibition, hits mostly inhibitors. 320,000 compounds, 6.9% hits; also: potency is read from the fitted curve at half-maximal effect; % is scaled to controls: 0 for no effect and ±100 for the full control effect
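Parasite growth measured via integrated firefly luciferase reporter in P. falciparum. Infected erythrocytes at 2% hematocrit, 0.05% parasitemia final were treated 96 hours at 37 C under 5% CO2, and luminescence was read.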
Pf growth 48h – P. falciparum growth inhibition at 48 hours (one generation). P. falciparum luciferase growth in erythrocytes, 48 h. 310,000 compounds, 5.9% hits. Potency, µM (highest dose often 28.7 µM), for the others: at the highest dose activity change, negative = inhibition, usual class: inhibitors. AID 504832; also: potency is read from the fitted curve at half-maximal effect; % is scaled to controls: 0 for no effect and ±100 for the full control effect
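Cell-based growth assay: transgenic P. falciparum expressing firefly luciferase, cultured in red cells within RPMI 1640 containing 0.5% w/v Albumax, 24 mM bicarbonate and gentamycin. A drop in luciferase activity indicates inhibition.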
Shiga inhibitor – blocks Shiga toxin action in Vero cells | Vero cells, Shiga toxin protein synthesis inhibition reporter | inhibition, % at 38.7 µM | 290,000 compounds, 9.2% hits; in the data active = inhibition mostly above about 28%, no sharp cut-off; inactive = mostly below about 43%; also: 0% is about no effect
FBPA Giardia inh – inhibitors of Giardia lamblia fructose-1,6-bisphosphate aldolase; purified Giardia FBPA; 290,000 compounds, 0.71% hits; Potency, µM (top dose mostly 59.6 µM), for inactives: at the top dose activity, negative = inhibition, actives largely listed as inhibitors; A8B2U2; also: potency is read from the fitted curve at half-maximal effect; % is scaled to controls: 0 for no effect and ±100 for the full control effect; nearly all actives have a fitted effect of over 55% in size
Target sequence (A8B2U2 whole entry, looked up): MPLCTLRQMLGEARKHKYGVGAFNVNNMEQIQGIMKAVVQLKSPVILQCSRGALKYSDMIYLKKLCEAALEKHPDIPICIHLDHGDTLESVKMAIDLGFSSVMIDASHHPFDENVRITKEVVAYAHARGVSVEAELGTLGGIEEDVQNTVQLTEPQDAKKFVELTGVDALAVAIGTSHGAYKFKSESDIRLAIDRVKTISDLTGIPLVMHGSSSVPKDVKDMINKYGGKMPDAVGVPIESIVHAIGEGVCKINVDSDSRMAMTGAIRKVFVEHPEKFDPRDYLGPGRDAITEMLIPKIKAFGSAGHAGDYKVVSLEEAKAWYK
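40 nM FBPA preincubated 10 min at RT with compound (up to 57.5 uM final), then substrate plus GAPDH/TPI/NAD/arsenate coupling and diaphorase/resazurin added. Fluorescence read after 20 min at RT, 525/598 nm.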
Active calls of the source: *; u = inconclusive; x = no result given. Shown are actives, neighbours in structure and some others; about 21% of the full set was active somewhere. Unless noted, calls follow the shape of the dose curve; as a rule, active = well fitted curve in the direction sought with a large enough effect; inconclusive = small, poorly fitted or top-dose-only effect, or another doubt; inactive = no such curve, though single readings can be large; an effect the other way counts as inactive or inconclusive.

SMILES	Cycloheximide cs	NS1 function inh	Pf growth 96h	Pf growth 48h	Shiga inhibitor	FBPA Giardia inh
Cc1ccc(CSCC(=O)N2CCN(c3ccccc3)CC2)cc1	6.7	-11.8%	4.15µM*	-7.4%	11.7	8.6%
COc1ccccc1CNC(=S)NCc1ccc(F)cc1	8.7	-57.1%	u	u	3.2	-12.1%
CCOC(=O)c1c(C)[nH]c(N=Nc2cccc(C)c2)c1C	64.2*	9.4%	x	-55.6%	130.3*	4.9%
CC1=CC(C)(C)N2C(=O)C3(NCCc4c3[nH]c3ccccc43)c3cccc1c32 (stereo unspecified)	5.7	-12.5%	219.4%	u	12.0	-5.6%
COc1ccc(CCNC(=O)C2CC(c3ccccc3[N+](=O)[O-])=NO2)cc1 (stereo unspecified)	48.8*	-9.7%	81.3%	104.2%	51.6	-1.9%
CCCCC(=O)NNC(=S)NC(=O)c1ccc(C)cc1	22.5	-72.3%	u	u	49.3*	2.7%
Cn1ncnc1SCc1cn2cccnc2n1	-2.5	-0.9%	10.6%	10.7%	-30.8	-3.6%
CCN(CCn1cccn1)C(=O)CC1C(=O)NCCN1CCc1ccccc1 (stereo unspecified)	6.3	11.6%	13.5%	u	13.0	x
CCc1cc(C(c2ccc(OC)c(OC)c2)N2CCOCC2)c(NC(=O)c2ccccc2)s1 (stereo unspecified)	2.3	16.3%	u	u	-19.0	5.7%
O=C(CSc1nc2cc(Cl)c(Cl)cc2[nH]1)c1ccc2c(c1)OCO2	1.6	6.0%	4.65µM*	4.15µM*	20.1	-14.5%
Cc1cc(C(=O)COC(=O)c2ccc([N+](=O)[O-])o2)c(C)n1CC1CCCO1 (stereo unspecified)	49.4*	-6.6%	2.1%	47.2%	123.0*	u
CCCOc1ccc(/C=C/C(=O)NC2CCCCC2)cc1	6.4	9.6%	-1.3%	u	16.3	3.4%
Cc1cc(C)n2nc(C(=O)NNC(=O)c3ccc(Cl)cc3)nc2n1	30.7*	7.3%	70.9%	40.9%	33.7*	u
Cc1ccc(-c2nnn(CC(=O)N3CCCCC3)n2)o1	17.7*	x	2.0%	64.7%	71.2*	4.8%
CCOc1cc(/C=N/n2cnnc2)ccc1OC(=O)c1cccc([N+](=O)[O-])c1	-3.0	9.0%	3.29µM*	21.8%	-19.7	6.6%
Cn1ncc(Br)c1C(=O)Nc1cccc(C(F)(F)F)c1	10.3	-32.4%	18.5%	26.4%	-14.5	-11.2%
Cc1cc(C)nc(N(C#N)Cc2cccc(Cl)c2)n1	-1.0	-8.9%	-12.0%	-7.5%	7.7	0.1%
Cc1ccc(-n2nnnc2SCn2nnc3ccccc3c2=O)cc1	62.2*	3.0%	x	130.7%	94.8*	0.7%
CC(=O)Nc1ccc(OCCC[n+]2ccccc2)cc1	-1.7	1.1%	30.0%	-4.0%	-10.0	-0.6%
O=C(c1ccc(Cl)cc1)C1CCN(CC(=O)N2CCCCC2)CC1	1.4	5.1%	u	u	25.0	15.1%
Cc1cc(NC(=O)CSc2ccccn2)no1	10.5	x	47.9%	12.4%	-3.9	0.5%
C/C(=N\NC(=O)c1cc(C)nc2ccccc12)c1ccccn1	x	x	3.29µM*	3.7µM*	x	x
O=C1CC(N(O)c2ccccc2)C(=O)N1c1ccc(Cl)c(Cl)c1 (stereo unspecified)	10.0*	-3.1%	31.3%	10.7%	17.6	1.4%
CCCN(CCC)C(C)C(=O)NCC1(c2ccccc2)CCCC1 (stereo unspecified)	11.9	-3.0%	-2.2%	-25.6%	3.0	-3.6%
CN(C)CCNC(=O)c1ccc2c(c1)NC(=O)c1ccccc1S2	3.0	8.3%	u	11.7µM*	-14.5	3.4%
SMILES	Cycloheximide cs	NS1 function inh	Pf growth 96h	Pf growth 48h	Shiga inhibitor	FBPA Giardia inh
COc1ccc2cc3cc(C(=O)NCc4ccco4)oc3nc2c1	-1.4	-10.8%	-10.1%	x	-6.0	-8.4%
CCN1CCN(S(=O)(=O)c2ccc(Cl)c(C(=O)Nc3ccccc3N3CCOCC3)c2)CC1	x	x	-9.1%	u	x	x
COc1ccc(Cn2c(=N)c(C(=O)NC3CCCCC3)cc3c(=O)n4ccccc4nc32)cc1	14.1	-12.6%	1.85µM*	4.65µM*	38.2	x
COc1cc(C(=O)NC(C)Cc2ccccn2)ccc1OC1CCN(C(C)=O)CC1 (stereo unspecified)	7.0	2.5%	39.7%	-16.6%	-2.5	15.5%
CCCOC(=O)c1ccc(NC(=O)C(CC)CC)cc1	40.5*	-5.1%	1.5%	88.8%	70.2*	4.1%
NS(=O)(=O)c1ccc(CCNC(=O)c2cc(-c3ccccc3)nc3ccccc23)cc1	-0.5	13.0%	-22.6%	6.9%	-9.0	-0.6%
O=C(Oc1c(CN2CCOCC2)cc(Cl)c2cccnc12)c1ccccc1	7.7	x	u	u	28.0	u
Cc1ccc(CCC(=O)Nc2ccc(Br)cc2)o1	18.2*	-22.5%	u	34.1%	15.0	-0.2%
Cc1cc(O)c2c(c1)C(=O)C13C(=C2O)C(=O)[C@H]2[C@@H](O)[C@@H]1[C@H]1[C@H](O)[C@@H]3C(=O)C3=C(O)c4c(O)cc(C)cc4C(=O)C312 (stereo partly specified)	x	x	3.29µM*	4.15µM*	x	x
CCOC(=O)c1c(C)nc2ccccc2c1C	25.0*	-15.8%	x	28.1%	15.3	22.3%
CC(C)Nc1cc(C(F)(F)F)nc(-c2ccccn2)n1	-2.9	18.2%	4.15µM*	5.22µM*	-3.3	5.1%
N#Cc1ccccc1CSc1nc(N)cc(N)n1	-0.7	21.0%	-3.6%	-2.3%	-4.3	-22.7%
CC(C)NS(=O)(=O)c1ccc(NC(=O)C(C)OC(=O)CCC(=O)c2cccs2)cc1 (stereo unspecified)	x	x	-2.0%	3.5%	x	x
O=C(Nc1ccccc1)c1cccc(N2C(=O)C3C4CC(C(Br)C4Br)C3C2=O)c1 (stereo unspecified)	1.6	-19.1%	u	1.47µM*	18.2	-8.8%
Cc1cccc(C(=O)NNC(=O)C2CCN(C(=O)OC(C)(C)C)CC2)c1	6.4	2.8%	u	24.1%	-10.4	-1.1%
OCCC1CN(Cc2ccc(-n3cccn3)cc2)CCN1Cc1ccccc1 (stereo unspecified)	-2.3	-1.0%	8.28µM*	-9.9%	-7.5	0.9%
CCCCOc1ccc2c(c1)/C(=C(\C(Cl)=C(Cl)Cl)[N+](=O)[O-])N2	-1.2	x	6.8%	u	2.1	-6.4%
CCN(Cc1nc(-c2ccc(OC)cc2)no1)C(=O)c1ccoc1C	-2.0	-2.5%	0.2%	3.2%	10.0	-16.6%
Cc1ccc(CN=c2c([N+](=O)[O-])nn(-c3ccc(Cl)cc3)n2O)cc1	43.7*	8.9%	3.29µM*	75.4%	33.5	-17.3%
CC1(O)CC2C(CC1O)C2(C)C (stereo unspecified)	x	x	x	x	x	0.7%
